{
  "source": "PubChem BioAssay (NCI)",
  "note": "About 79,000 compounds went through this panel and 15% of them were active in at least one assay; those are over-represented in the sample as a whole. The source made the active and inactive calls. Cut-off read from the data, not from the text of the source: active = growth inhibition above about 70%; inactive = the rest.",
  "data": [
    {"test": "NCI Yeast Anticancer Drug Screen. Data for the bub3 strain (AID 167)", "details": "S. cerevisiae bub3 mutant strain, at 50.0 µM, active compounds read high", "how_it_was_run": "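In this screen, a yeast mutant lacking normal mitotic checkpoint function is challenged with compound. Relative growth versus vehicle gives the inhibition value.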", "values": [
      {"smiles": "C=C(c1ccc(OC)cc1)c1cc(C(C)(C)C)c(O)c(C(C)(C)C)c1", "growth inhibition": "-4.65% (inactive)"},
      {"smiles": "C=C(C)COC(=O)COc1ccc(Cl)cc1", "growth inhibition": "3.5% (inactive)"},
      {"smiles": "O=C(NCc1ccc(Cl)c(Cl)c1)Nc1ccccc1F", "growth inhibition": "20.4% (inactive)"},
      {"smiles": "CN(C)CCC(C(=O)C(C)(C)C)c1ccccn1", "note": "(stereo not given)", "growth inhibition": "-16.9% (inactive)"},
      {"smiles": "C=Cc1c(C)c(C)c(C=C)c(C)c1C", "growth inhibition": "-10.2% (inactive)"},
      {"smiles": "N#CCN1CCOCCOCCN(CC#N)CCOCCOCC1", "growth inhibition": "7.4% (inactive)"},
      {"smiles": "C=C[C@@H]1C(CO)=CCC2[C@H]1CCC1C(C)(C)C(=O)CC[C@]21C", "note": "(stereo not given in full)", "growth inhibition": "0.05% (inactive)"},
      {"smiles": "Cc1ccc(/C=C2\\N=C(N3CCCC(CO)C3)NC2=O)cc1", "note": "(stereo not given)", "growth inhibition": "1.3% (inactive)"},
      {"smiles": "CC1CC(C)OC(c2ccccc2)O1", "note": "(stereo not given)", "growth inhibition": "-5% (inactive)"},
      {"smiles": "COc1ccc(OC)c(C(=O)C=C(C(F)(F)F)C(F)(F)F)c1", "growth inhibition": "-9.3% (inactive)"},
      {"smiles": "COc1ccc(Cc2c(O)ccc3ccccc23)cc1", "growth inhibition": "98.3% (active)"},
      {"smiles": "ClSC(c1ccccc1)(c1ccccc1)c1ccccc1", "growth inhibition": "-30.9% (inactive)"},
      {"smiles": "CCCCCCCCCCCCCC(=O)OCC1OC(n2cc(F)c(=O)[nH]c2=O)C(N)C(OC(=O)CCCCCCCCCCCCC)C1O", "note": "(stereo not given)", "growth inhibition": "11.6% (inactive)"},
      {"smiles": "CCN(CC)C(=O)C1CCN(CCC(=O)Nc2ccccc2)CC1", "growth inhibition": "5.15% (inactive)"},
      {"smiles": "CC1=C(C(=O)O)CCc2ccccc21", "growth inhibition": "15% (inactive)"},
      {"smiles": "O=C(c1ccccc1CO)N1CCCCC1", "growth inhibition": "-9.2% (inactive)"},
      {"smiles": "N#CNC(=NCCO)NCCO", "growth inhibition": "-0.35% (inactive)"},
      {"smiles": "CC1CCC(C(C)C)C(OC2(c3ccccc3)OC(=O)c3ccccc32)C1", "note": "(stereo not given)", "growth inhibition": "8.65% (inactive)"},
      {"smiles": "COc1ccccc1-n1c(O)c(N=Nc2ccc(Cl)cc2)c(=O)n(-c2ccc(I)cc2)c1=S", "growth inhibition": "1.25% (inactive)"},
      {"smiles": "COC(=O)/C(=N/Nc1cccc(Cl)c1)C(C(=O)C(=O)Nc1cccc(Cl)c1C)c1nc2ccccc2nc1C", "note": "(stereo not given)", "growth inhibition": "11.8% (inactive)"},
      {"smiles": "C=C(C)COc1ccc(-c2ccccc2)cc1", "growth inhibition": "-3.85% (inactive)"},
      {"smiles": "COc1ccc(NC(=O)CC(=O)N/N=C/c2ccc(N(CCC#N)S(=O)(=O)c3ccccc3)cc2)cc1", "growth inhibition": "-11.2% (inactive)"},
      {"smiles": "CNC(=O)/C(=C\\c1ccccc1)NC(C)=O", "growth inhibition": "17.9% (inactive)"},
      {"smiles": "CCOC(=O)NN(C(=O)OCC)C(C(=O)C1CCCCC1)N(NC(=O)OCC)C(=O)OCC", "growth inhibition": "-3.55% (inactive)"},
      {"smiles": "c1ccc(CCc2cccnc2)nc1", "growth inhibition": "-6.1% (inactive)"},
      {"smiles": "O=C(c1cccc(F)c1)c1ccccc1Cc1ccccc1", "growth inhibition": "-3.1% (inactive)"},
      {"smiles": "Cc1cccc(C)c1NC(=O)/C(=N/NC(N)=S)C(C)C(=O)c1ccc(Cl)cc1", "note": "(stereo not given)", "growth inhibition": "4.5% (inactive)"},
      {"smiles": "Cn1c2ccccc2c2[nH]c3ccccc3c(=O)c21", "growth inhibition": "-11.4% (inactive)"},
      {"smiles": "CN(C=O)C(C(=O)Nc1cccc2c(OC(=O)C(N(C)C=O)(N(C)C=O)N(C)C=O)c(N=Nc3ccc(S(=O)(=O)Nc4nccs4)cc3)cc(N=Nc3ccc(S(=O)(=O)Nc4nccs4)cc3)c12)(N(C)C=O)N(C)C=O", "note": "(tested in a mixture with another compound)", "growth inhibition": "16.9% (inactive)"},
      {"smiles": "COc1ccc(C2S/C(=C\\c3ccccc3)C(=O)N2NC(=O)Cc2ccccc2)cc1", "note": "(stereo not given)", "growth inhibition": "-18.6% (inactive)"},
      {"smiles": "CC(=O)OC1CCC2(C)C3C/C(=N\\O)C4(C)C(C(C)OC(C)=O)CCC4C3CCC2(C)C1", "note": "(stereo not given)", "growth inhibition": "93.2% (active)"},
      {"smiles": "Cc1cccc2c(N)c3cccc(C(=O)NCC[N+](C)(C)[O-])c3nc12", "growth inhibition": "18.4% (inactive)"},
      {"smiles": "OCCCCCCOc1ccc(-c2cc(-c3ccccn3)nc(-c3ccccn3)c2)cc1", "growth inhibition": "70.5% (active)"},
      {"smiles": "CCN(CC(=O)NC(=O)c1ccccc1)c1ccccc1", "growth inhibition": "5.5% (inactive)"},
      {"smiles": "COc1ccc(OC)c(NC(=O)CCC/C(CC(=O)c2ccc(O)c(OC)c2)=N\\Nc2ccc([N+](=O)[O-])cc2)c1", "growth inhibition": "-6% (inactive)"},
      {"smiles": "COc1ccccc1N=Nc1c(C)nc(N)nc1-c1ccccc1", "growth inhibition": "4.6% (inactive)"},
      {"smiles": "CCOC(=O)CCC(NC(=O)C(N)c1ccc([N+](=O)[O-])cc1)C(=O)NC(CCC(=O)OCC)C(=O)OCC", "note": "(stereo not given)", "growth inhibition": "-2.55% (inactive)"},
      {"smiles": "Cc1c(C)n(COCCO)c2ncnc(N)c12", "growth inhibition": "-12.6% (inactive)"},
      {"smiles": "CC1CN=C(N(Cc2ccc(F)cc2)C(=O)Nc2ccc(Cl)cc2)S1", "note": "(stereo not given)", "growth inhibition": "7.7% (inactive)"},
      {"smiles": "O=C1C=C2CCCCCCCCC(C1)C2", "note": "(stereo not given)", "growth inhibition": "12.4% (inactive)"}
    ]}
  ]
}
